G9a block: G9a (human) methyltransferase inhibition. Q96KQ7. G9a H3K9 monomethylation, AlphaScreen, 2 h. 8.8% of 350,000 active. AID 504332. Potency, µM (doses to about 102 µM), for the others: at the highest dose activity, negative = inhibition, actives largely listed as inhibitors; further: potency means the concentration at half of the fitted maximal effect; on the % scale 0 is the no-effect control and ±100 the full control effect; nearly all actives have a fitted effect of over 75% in size
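Step 1: enzyme (final 20 nM) with compound, 15 min RT. Step 2: substrate peptide 500 nM and SAM 20 uM, 2 h RT. Step 3: anti-H3K9me1 antibody and AlphaScreen beads, 10 min, then plate read.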
PLK1 PBD inh: blocks phosphopeptide binding to human PLK1 polo-box domain; P53350; Plk1 PBD binding of FITC phosphopeptide, fluorescence polarization; Potency, µM, inactives show max response, negative = inhibition, hits mostly inhibitors; 2.8% of 360,000 active; further: potency means the concentration at half of the fitted maximal effect; series mostly up to about 57 µM; on the % scale 0 is the no-effect control and ±100 the full control effect; nearly all actives have a fitted effect of over 65% in size
BAZ2B block: blocks human BAZ2B; Q9UIF8; AlphaScreen BAZ2B-H3K14Ac peptide displacement; Potency, µM (doses to about 114 µM), for inactives: top-dose activity change, negative = inhibition, usual class: inhibitors; 4.4% of 360,000 active; AID 504333; further: potency means the concentration at half of the fitted maximal effect; on the % scale 0 is the no-effect control and ±100 the full control effect; nearly all actives have a fitted effect of over 60% in size
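Inhibition is scored as reduced AlphaScreen emission. The BAZ2B/b-H3(5-23)K14Ac complex (50 nM each) in PBS pH 7.4, 0.01% Tween-20 meets compound (up to 110 uM) for 30 min at RT before bead addition.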
PI5P4Ka inh: blocks human PI5P4K alpha kinase activity | AID 652105 | PI5P4Kalpha enzyme, ADP-Glo luminescence, 60 min; hits give low values | max response, % | 1.2% of 330,000 active; active means max response of -50% or lower; inconclusive means between -30% and -50%; inactive means -30% or higher; further: value at the top dose of about 77 µM; on the % scale 0 is the no-effect control and ±100 the full control effect
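Quantitative HTS of the MLSMR library against PI5P4Kalpha with substrate. ATP added last at 5 microM final; room temperature, 60 minutes. Remaining ATP depleted, ADP converted and read as luminescence.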
JMJD2A Tudor: inhibitors of human JMJD2A Tudor domain | Potency, µM (titrated, usually from 114 µM), without a hit: top-dose activity change, negative = inhibition, most hits filed as inhibitors | AlphaScreen JMJD2A-Tudor / H3K4me3 peptide binding | 4.4% of 390,000 active | AID 504339; further: potency means the concentration at half of the fitted maximal effect; on the % scale 0 is the no-effect control and ±100 the full control effect; nearly all actives have a fitted effect of over 50% in size
HP1b chromo inh: HP1-beta chromodomain-methylated histone interaction inhibition; Potency, µM (series often up to 114 µM), inactives show at the top dose activity change, negative = inhibition, usual class: inhibitors; P83916; AlphaScreen HP1-beta / biotin-H3K9me3 peptide binding; 0.56% of 390,000 active; AID 540317; further: potency means the concentration at half of the fitted maximal effect; nearly all actives have a fitted effect of over 70% in size
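HP1-beta protein (50 nM final) preincubated 30 min at room temperature with biotinylated H3(1-18)K9me3 peptide (50 nM) in PBS pH 7.4, 0.01% Tween-20, then compound added for 30 min. AlphaScreen streptavidin donor/nickel chelate acceptor beads (10 ug/mL final), 30 min dark, luminescence read.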
Starred values were filed as active, the others as inactive; ? = inconclusive; . = not tested or not shown; ! = repeats disagree; [ ] = dose if it differs, or a comment. Most compounds without a hit are left out; they make up all but 12% or so of the library. Unless noted, the call rests on the fitted dose curve; in most records, active means well fitted curve in the direction sought with a large enough effect; inconclusive means small, poorly fitted or top-dose-only effect, or another doubt; inactive means no such curve, though single readings can be large; an effect the other way counts as inactive or inconclusive.

SMILES | G9a block | PLK1 PBD inh | BAZ2B block | PI5P4Ka inh | JMJD2A Tudor | HP1b chromo inh
COc1ccc(C(=O)Nc2c(O)ccc3ccccc23)cc1OC | . | ? | . | -9 | -21% | 13%
CCN(C=NC1=NN(c2cccc(C(F)(F)F)c2)CC1)CC | ? | -22% | 50µM* | 4 | 50µM* | ?
C=CCn1c(-c2cccc(S(=O)(=O)N(CC)CC)c2)n[nH]c1=S | 3.5µM* | -11% | . | ? | 13µM* | 13%
Cc1cc(NC(=O)CSc2nnc(Cc3cccn3C)n2CCc2ccccc2)no1 | 6% | 0% | ? | -3 | -23% | -7%
C[N+](C)(C)C/C=C1/COCO1 | 50µM* | 3.4µM* | -2% | ? | ? | -3%
CSc1nc(-c2ccco2)nn1S(=O)(=O)c1ccccc1 | 20µM* | . | ? | . | . | .
CCc1ccc(N2C(=O)CS(=O)(=O)C23C(=O)N(Cc2ccccc2F)c2ccccc23)cc1 (stereo not drawn) | -32%[59 µM] | . | 2%[57.1 µM] | . | -13% | 25%
O=c1oc2ccccc2cc1-c1nc2c(s1)CCc1ccccc1-2 | -19%[59 µM] | 15µM* | 47% | 3 | 66%[57.1 µM] | 87%[57 µM]
O=C1C2C3C=CC(C2C(=O)N1c1ccc(O)cc1)C1C2C(=O)N(c4ccc(O)cc4)C(=O)C2C31 (stereo not drawn) | 50µM* | -9% | -24% | -10 | -15% | 27%
CC(=O)C1=C(C)NC(SCC(=O)c2ccc(Cl)cc2)=C(C#N)C1CC(C)C (stereo not drawn) | 0.79µM* | -26% | ? | 2 | ? | 38%
CC1CN(S(=O)(=O)c2cccc(C(=O)OCC(=O)Nc3ccc4c(c3)OCO4)c2)CC(C)O1 (stereo not drawn) | 50µM* | -5% | -32% | -6 | -22% | -9%
COc1ccc(-c2nc3ccc(NC(=O)CO)cc3c(=O)n2Cc2cccc(Cl)c2)cc1COc1ccc(NC(C)=O)cc1 | . | . | . | . | 56µM* | -17%
CC(=O)c1c(OC(=O)c2ccccc2)ccnc1C(F)(F)F | -2%[12.7 µM] | -9% | 8% | 1 | -12% | 25%
COc1ccccc1C(=O)OC(C)CN1CCN(C)CC1 (stereo not drawn) | ? | 2% | -26% | 7 | -25% | 36%
COc1ccc(Nc2oc(-c3ccc(COc4cccc(C)c4)o3)nc2C#N)cc1 | -6%[59 µM] | . | -8% | . | -13% | 31%
NS(=O)(=O)c1ccc(NC(=O)c2cccc(N3C(=O)c4ccccc4C3=O)c2)cc1 | 10µM* | ? | ? | -10 | ? | 1%[57 µM]
CCOc1ccc(C2C(C(=O)c3ccco3)=C(O)C(=O)N2CCCn2ccnc2)cc1OC (stereo not drawn) | . | -23% | 50µM* | -9 | -26% | 19%
CCOC(=O)N1CCN(C(=O)CCSc2ccc(Cl)cc2)CC1 | 3%[59 µM] | -2% | 2% | . | -12% | 18%
O=C(SCc1c(O)c2ccccc2oc1=O)c1ccccc1 | . | 13µM* | . | -27 | . | .
Cc1cc2nn(-c3cccc4ccccc34)nc2cc1N | 3.5µM* | ? | ? | 5 | 2%[57.1 µM] | 20%
Cc1ccc(C(=O)NC(=S)NNC(=O)CC#N)cc1 | 8.9µM* | -11% | -26% | -6 | ? | 11%
COc1ccc(N2CCN(CCCNC(=O)C(=O)c3c(C)[nH]c4ccccc34)CC2)cc1 | -1%[0.0925 µM] | -18% | 28µM* | -5 | 45µM* | ?
C/C(=N/NC(=O)C1CCCC1)c1ccc(NC(=O)C(F)(F)F)cc1 | . | . | -4% | . | . | .
COCCn1c(C)cc(C(=O)COC(=O)c2cc3c(s2)CCC3)c1C | 45µM* | ? | 40µM* | ? | 35µM* | ?
C/C(=N\Nc1ccc(F)cc1F)c1ccc(Br)s1 | 8.9µM* | -15% | -2% | 31 | -15% | ?
SMILES | G9a block | PLK1 PBD inh | BAZ2B block | PI5P4Ka inh | JMJD2A Tudor | HP1b chromo inh
Oc1c(C(c2ccc(Cl)cc2Cl)N2CCN(c3ccccc3)CC2)sc2nc(-c3ccco3)nn12 (stereo not drawn) | 11µM* | . | -15% | . | -28% | 22%
OCCCn1c(-c2ccccc2)csc1=Nc1ccccc1 | 22µM* | 1% | 56µM* | 15 | ? | ?
CCc1cccc(CC)c1NC(=S)NCCc1ccc(O)c(O)c1 | ? | -29% | . | 0 | ? | -15%
O=C(Nc1sc2c(c1C(=O)O)CCC2)C(=O)N1CCOCC1 | 40µM* | -23% | 50µM* | ? | ? | -22%
Cc1ccc(-c2nnc(SCC(=O)NC(C)(C)C)nc2-c2ccc(C)cc2)cc1 | ? | . | -29% | . | ? | 6%
COCCn1c(SCC(=O)Nc2cc(C)cc(C)c2)nnc1C(C)C | 1% | -6% | -1% | -2 | -3% | 44%
Cc1cc(O)c(C(=O)/C=C/c2cccc([N+](=O)[O-])c2)c(=O)o1 | 13µM* | ? | ? | -86* | ? | -1%
COC(=O)/C=C1/SC(=Nc2ccc(C)cc2C)NC1=O | . | -15% | -4% | 7 | -23% | 9%
O=c1cnc2cnc(Oc3cccc(Cl)c3)nc2n1C1CC1 | -6%[12.7 µM] | . | . | . | . | .
NC(=S)NNc1cc(Cl)cc(Cl)c1 | ? | -30% | -36% | 0 | 35µM* | -19%
CCCN(CCO)Cc1ccc(F)c(Br)c1 | 16µM* | 0% | 79µM* | . | 14µM* | ?
COc1ccc(-n2cnnc2SCC(=O)Nc2cc(C(C)(C)C)nn2-c2ccccc2)cc1 | 18%[12.7 µM] | -2% | 10% | 0 | -4% | 25%
Cc1cc(NC(=O)CSc2nnc(-c3ccccc3)n2Cc2ccco2)no1 | 8%[59 µM] | 0% | 14% | -1 | -6% | 40%
CCn1ccnc1CN(C)Cc1nc(-c2cccc(Cl)c2)no1 | . | -2% | -16% | 4 | -16% | 12%
COc1cc2c3c(c1)/C(=C1/SC(NC(C)=O)=NC1=O)C(=O)N3C(C)(C)C=C2C | ? | -13% | 20µM* | -11 | ? | ?
CC(Sc1nc2ccccc2o1)C(=O)O (stereo not drawn) | 50µM* | -1% | -7% | . | 1% | 37%
Cc1ccccc1NC(=O)c1ccc2nc(N3CCOCC3)sc2c1 | -10% | -10% | -34% | -6 | -26% | 27%
Cc1ccc(-c2nc(CS(=O)(=O)CC(=O)Nc3ccc(Br)cc3F)c(C)o2)cc1 | -1%[59 µM] | . | ? | . | -12% | 36%
COc1ccc(N2C(=S)N=C(Nc3ccccc3)C23CCCCC3)cc1 | 5%[59 µM] | 6% | -35% | 0 | 0% | 53%

Screens: PubChem, National Center for Advancing Translational Sciences (NCATS)
